Experimental data: PubChem BioAssay

Experiment: binders of probe aFSTL3 on microarray, primary screen, stem cell growth factor project, biochemical, small-molecule microarray, fluorescence 635/667 (AID 1064);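 further: measures binding of the biotinylated anti-FSTL3 antibody to printed compounds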
Details: higher = more signal

| SMILES | composite z-score |
| --- | --- |
| CC(C)(C)OC(=O)CC[C@@]1(C(=O)NCc2ccccc2)N=C(c2ccc(OCCCO)cc2)O[C@@H]1c1ccccc1 | 0.844 |
| C[C@@H]1CC[C@H]2C(=O)N3CCC[C@H]3C(=O)N2[C@H]1c1ccc(Br)cc1 | -0.162 |
| C=CCNC(=O)[C@H]1[C@@H]2C(=O)O[C@@H](c3ccccc3)[C@@H](c3ccccc3)N2[C@@H](c2ccc(O)cc2)[C@]12C(=O)Nc1ccc(C#CCNC(N)=O)cc12 | 0.587 |
| O=C(NCc1ccccc1)[C@@]1(Cc2ccccc2)COC(c2ccc(OCCCO)cc2)=N1 | 0.618 |
| COc1ccc(C(=O)Nc2ccc(CN3C(=O)[C@]4(O[C@H](CCn5cc(CCO)nn5)[C@@H]([Si](C)(C)c5ccc(OC)cc5)[C@@H]4C)c4ccccc43)cc2)cc1 | 0.263 |
| O=C1C2C=CC(C(O)c3ccccc3)N(n3cnnc3)C2C(=O)N1Cc1ccccc1 (stereo unspecified) | 0.43 |
| O=C1c2ccccc2[C@](Cc2ccccc2I)(C(=O)NCC(F)(F)F)[C@H](c2ccc(CO)cc2)N1Cc1ccccc1C(F)(F)F | -0.379 |
| COCCCNC(=O)[C@@]1(Sc2ccc(C)cc2)CC(=O)N(Cc2cc(C(F)(F)F)cc(C(F)(F)F)c2)[C@@H]1c1ccc(CO)cc1I | 1.12 |
| CC1CC/C=C\[C@H]2OC34C=CCN(Cn5nnc6ccccc65)C(=O)[C@H]3N(C(C)CO)C(=O)[C@@H]4C2C(=O)O1 (stereo partly specified) | -0.0303 |
| COCCOC(=O)N1C(=O)[C@@]2(c3cc(C#CCNC(N)=O)ccc31)[C@H](C(=O)N1CCCCCCC1)[C@H]1C(=O)O[C@H](c3ccccc3)[C@H](c3ccccc3)N1[C@@H]2c1ccccc1OCCO | 2.42 |
| CO[C@H]1COC(=O)CC=C[C@H](C)[C@@H](OC)COC(=O)CC=C[C@@H]1C | -0.623 |
| C=CCNC(=O)[C@H]1[C@@H]2C(=O)O[C@@H](c3ccccc3)[C@@H](c3ccccc3)N2[C@@H](c2ccccc2OCCO)[C@]12C(=O)N(C(=O)OCCOC)c1ccc(C#CCC(C(=O)OC)C(=O)OC)cc12 | -0.257 |
| CCc1cccc(NC(=O)O[C@H]2[C@H](OC(=O)Nc3ccccc3)[C@@H](OC(=O)Nc3ccccc3)[C@@H](OC)O[C@@H]2CO)c1 | -0.0679 |
| O=C1O[C@@H](c2ccccc2)[C@@H](c2ccccc2)N2[C@@H](c3ccccc3OCCO)[C@]3(C(=O)Nc4ccc(C#CC5=CCCCC5)cc43)[C@@H](C(=O)O)[C@H]12 | 0.294 |
| O=C1C[C@@](C(=O)NCCN2CCOCC2)(c2ccc([N+](=O)[O-])cc2)[C@@H](c2ccc(CO)cc2)N1C1CCCCC1 | 0.224 |
| C[C@H]1NC(=O)[C@@H](C)NC(=O)[C@@]23C(=O)N[C@@H](Cc4ccccc4)C2[C@H](C)[C@@]2(C)O[C@H]2C3/C=C/C/C=C\CNC1=O (stereo partly specified) | -0.372 |
| CCC#CCN(Cc1ccccc1Br)[C@H](/C=C/c1ccccc1)[C@@H](O)Cc1ccccc1 | 1.78 |
| C=C(COC)/C(=C/C[C@@H](OC(C)=O)c1cccc(OCCO)c1)c1cc(C(=O)OC)ccc1OC | 0.0462 |
| O=C/C=C/c1ccccc1Cl | 0.206 |
| Cc1ccc(S(=O)(=O)c2cc3oc2CC[C@@H](CO)NC(=O)N(C)Cc2cn(nn2)C[C@H](Cc2ccccc2)NC3=O)cc1 | 0.0181 |
| O=C1O[C@H](c2ccccc2)[C@H](c2ccccc2)N2[C@H]1[C@@H](C(=O)Nc1nc3ccccc3s1)[C@]1(C(=O)Nc3ccc(C#CC4=CCCCC4)cc31)[C@H]2c1ccccc1OCCO | -0.572 |
| C=CCC1=C[C@H]2[C@H]([C@@H]3C=C[C@]2(CC=C)C(=O)[C@]32CO2)[C@@]2(CO2)C1=O | 0.076 |
| CC(C)N1CC=CC23O[C@@H]4/C=C\CCCOC(=O)C4[C@H]2C(=O)N(CCO)[C@@H]3C1=O (stereo partly specified) | -0.0118 |
| C=CCC(OC(C)=O)[C@@H]1[C@@H](N(Cc2cc3ccccc3o2)C(=O)Cc2ccc(F)cc2)c2cc(OCCCO)ccc2N1C(=O)c1ccc(-c2ccccc2)cc1 (stereo partly specified) | 0.117 |
| C=CCc1cccc([C@H]2N[C@H](C(=O)O)CC[C@@H]2C)c1 | -0.746 |
| CCOC(=O)C[C@H]1[C@H](OC(=O)Cc2ccc3c(c2)OCO3)[C@@H](NC(=O)c2ccc3ccccc3c2)c2cc(OCCCO)ccc2N1C(=O)Cc1ccc(OC)cc1 | -0.0089 |

Experiment: binders from COS7 lysate, DM2A8 probe, primary screen, torsin A project, cell lysate, small-molecule microarray, fluorescence 635/667 (AID 1065)
Details: higher = more signal, COS7 lysate expressing mutant human TOR1A

| SMILES | composite z-score |
| --- | --- |
| Cc1ccc(S(=O)(=O)N2[C@@H](c3ccccc3)C(C(=O)O)=CC[C@H]2c2ccccc2)cc1 | -0.0906 |
| CC[C@H]1C2=C3C(CC[C@H]4C(OC)OC[C@](C)([C@@H]34)N(C(=O)OC(C)(C)C)C2)C(CO)C1CO (stereo partly specified) | 0.896 |
| C=CCN1C(=O)[C@@]2(O[C@@H](CCn3cc([C@H](O)c4ccccc4)nn3)[C@H]([Si](C)(C)c3ccc(OC)cc3)[C@H]2C)c2cc(N3CCOC3=O)ccc21 | 0.39 |
| CO[C@@H]1COC(=O)CC=C[C@@H](C)[C@H](OC)COC(=O)CC=C[C@H]1C | 1.22 |
| CCCC[C@H]1OB(O)C[C@H]2C1=C(COC)C[C@H]1C(=O)N(Cc3ccccc3)C(=O)[C@H]12 | 0.323 |
